Among the data in PubChem BioAssay are composite z-score and z-score values, retold here.

The structures appear in SMILES notation. Active and inactive are the calls of the source. Unless noted, how the calls were made is not given here.

The nature of test [1]: compounds binding Alexa647 anti-His antibody – biochemical, small-molecule microarray, 635 nm fluorescence, artefact control for SMM control protein annotation, primary screen (AID 1128).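 Further: score merges feature fluorescence with signal-to-noise for each printed compound spot.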 The conditions noted are these: higher = more signal.
Test [2] has as its system Human papillomavirus type 1a E7 protein (residues 1-88). Kind of test: HPV1a E7 small-molecule binders, primary screen, biochemical, small-molecule microarray, residues 1-88, 635 nm (AID 1129). The conditions noted are these: small-molecule microarray binding, fluorescence 635 nm; higher = more signal.
Test [3] concerns the target Focal adhesion kinase 1 (Homo sapiens) (UniProt Q05397). Briefly: PTK2 protein binding on printed compound slides – biochemical, small-molecule microarray, 635/667 nm fluorescence, BSA, DTT, primary screen (AID 1130).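 Further: composite of spot emission at 667 nm and signal to noise over triplicate slides.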 The conditions noted are these: 635 nm fluorescence, higher = more signal.
In test [4] the test system is Fibrinogen (Alexa647-labelled). Briefly: Alexa647-fibrinogen binding to printed small molecules – biochemical, small-molecule microarray, 635/667 nm fluorescence, artefact control for SMM control-protein annotation, profiling panel (AID 1131).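 Further: z-score merges 667 nm fluorescence with per-spot signal-to-noise over triplicate slides.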 The conditions noted are these: fibrinogen-A647 binding fluorescence, higher = more signal.
For test [5], the target named is Follistatin (Homo sapiens) (UniProt P19883). Briefly: FST protein binding to printed compounds – biochemical, small-molecule microarray, 635/667 nm fluorescence, primary screen (AID 1132). The conditions noted are these: 635 nm fluorescence, higher = more signal.
Follistatin (Homo sapiens), sequence (P19883 whole entry, looked up): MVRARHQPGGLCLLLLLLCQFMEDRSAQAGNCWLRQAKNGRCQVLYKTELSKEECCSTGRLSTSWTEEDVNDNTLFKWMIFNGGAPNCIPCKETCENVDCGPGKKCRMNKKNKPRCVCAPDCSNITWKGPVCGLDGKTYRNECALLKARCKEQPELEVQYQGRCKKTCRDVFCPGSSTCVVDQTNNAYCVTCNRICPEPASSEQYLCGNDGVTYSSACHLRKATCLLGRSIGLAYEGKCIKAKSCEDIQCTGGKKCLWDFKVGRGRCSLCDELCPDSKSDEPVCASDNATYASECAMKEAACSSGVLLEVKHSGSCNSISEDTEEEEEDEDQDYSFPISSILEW
The target of test [6] is Fibroblast growth factor 2 (Homo sapiens) (UniProt P09038). Kind of test: basic fibroblast growth factor binding to printed compounds – biochemical, small-molecule microarray, 635/667 nm fluorescence, primary screen (AID 1133). The conditions noted are these: FGF2, fluorescence 635/667, higher = more signal.
Fibroblast growth factor 2 (Homo sapiens), sequence (P09038 whole entry, looked up): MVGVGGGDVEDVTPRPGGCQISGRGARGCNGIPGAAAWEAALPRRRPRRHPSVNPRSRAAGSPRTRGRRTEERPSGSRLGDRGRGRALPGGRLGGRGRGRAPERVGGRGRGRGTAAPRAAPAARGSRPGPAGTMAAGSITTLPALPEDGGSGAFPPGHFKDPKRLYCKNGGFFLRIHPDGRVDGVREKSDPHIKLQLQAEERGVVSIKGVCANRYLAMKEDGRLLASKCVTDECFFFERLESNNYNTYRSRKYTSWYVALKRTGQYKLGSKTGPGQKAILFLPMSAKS
A short description of test [7]: JC-1 mitochondrial potential readout, lung cancer cells – cell-based, A549, JC-1 fluorescence, basal, 24 h, 100 nL, profiling panel (AID 1138).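 Further: A549 lung adenocarcinoma cells under basal conditions with no added stimulus; test concentration not given here.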 The conditions noted are these: higher = more signal.
The subject of another test is Lefty1. Kind of test: Lefty1 protein binding to printed compounds – biochemical, small-molecule microarray, 635/667 nm fluorescence, primary screen (AID 1139). The conditions noted are these: fluorescence 635/667, higher = more signal.
The subject of test [8] is wheat germ agglutinin (Triticum aestivum), Alexa647-labelled. Kind of test: Alexa647-WGA lectin binding to printed small molecules – biochemical, small-molecule microarray, 635/667 nm fluorescence, artefact control for SMM control-protein annotation, profiling panel (AID 1140).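 Further: score merges 667 nm feature emission with signal to noise over triplicate slides.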 The conditions noted are these: WGA-A647 binding, 635 nm fluorescence, higher = more signal.
For test [9], the target named is Luciferin 4-monooxygenase (Photinus pyralis) (UniProt P08659). Briefly: inhibition of purified Photinus pyralis luciferase – biochemical, luminescence, purified enzyme, 2006 set, primary screen (AID 1141).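 Further: cell-free assay with purified firefly luciferase at 100 ng per well in PBS; test concentration not given here.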 The conditions noted are these: purified firefly luciferase, SteadyGlo luminescence, 30 min; higher = more signal, called active from +8 up or from −8 down.
Luciferin 4-monooxygenase (Photinus pyralis), sequence (P08659 whole entry, looked up): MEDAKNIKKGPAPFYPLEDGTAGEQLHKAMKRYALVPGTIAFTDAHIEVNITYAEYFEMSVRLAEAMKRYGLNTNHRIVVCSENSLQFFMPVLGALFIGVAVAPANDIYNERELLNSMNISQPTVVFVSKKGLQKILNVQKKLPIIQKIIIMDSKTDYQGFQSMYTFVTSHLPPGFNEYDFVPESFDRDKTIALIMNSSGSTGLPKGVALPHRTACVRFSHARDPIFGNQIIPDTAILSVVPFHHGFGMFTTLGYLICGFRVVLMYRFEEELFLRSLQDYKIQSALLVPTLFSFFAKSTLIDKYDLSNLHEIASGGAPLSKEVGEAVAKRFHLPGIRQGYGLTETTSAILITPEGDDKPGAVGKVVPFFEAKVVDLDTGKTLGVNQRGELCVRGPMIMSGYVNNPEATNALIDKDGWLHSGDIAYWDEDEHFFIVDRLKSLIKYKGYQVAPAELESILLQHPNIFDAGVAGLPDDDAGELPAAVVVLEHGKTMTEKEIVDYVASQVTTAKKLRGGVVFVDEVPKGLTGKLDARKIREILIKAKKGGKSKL
The test system of test [10] is Wnt5a (protein binding on small-molecule microarray). Kind of test: small molecules binding Wnt5a protein – biophysical, small-molecule microarray, 635/667 nm fluorescence, primary screen (AID 1142).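 Further: fluorescence read at 667 nm with signal to noise per printed feature.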 The conditions noted are these: 635 nm fluorescence, higher = more signal.
The nature of test [11]: ATP-based viability of Huh7 replicon cells – cell-based, CellTiter-Glo luminescence, basal, 48 h, cytotoxicity control for HCV replication inhibitor project, primary screen (AID 1143).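 Further: Huh7 hepatoma cells carrying a hepatitis C replication reporter with no stimulus; test concentration not given here.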 The conditions noted are these: higher = more signal, called active from +8 up or from −8 down.
A short description of test [12]: Pseudomonas biofilm growth suppression – PAO1 strain, BacTiter-Glo luminescence, LB-PBS, primary screen (AID 1144). The conditions noted are these: P. aeruginosa PAO1 biofilm, 12 h, higher = more signal.
Test [13] in a line: basal CRE-LacZ reporter activity in PC12 – cell-based, unstimulated, primary screen (AID 1145). The conditions noted are these: no forskolin, luminescence, 4.5 h, higher = more signal, called active from +8 up or from −8 down.
The nature of test [14]: forskolin-driven CRE-LacZ activity in PC12 – cell-based, CRE-LacZ reporter, forskolin-stimulated, primary screen (AID 1146).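 Further: PC12 cells with 6xCRE LacZ reporter stimulated by forskolin 10 µM; beta-galactosidase reporter signal reflecting CREB driven transcription.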 The conditions noted are these: luminescence, 4.5 h, higher = more signal, called active from +8 up or from −8 down.
Test [15] concerns the target Streptavidin (Streptomyces avidinii) (UniProt P22629). Briefly: compounds binding control protein streptavidin – biophysical, small-molecule microarray, 635/667 nm fluorescence, artefact control for SMM compound annotation, primary screen (AID 1147).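 Further: signal reflects streptavidin binding to arrayed compounds as a control protein.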 The conditions noted are these: higher = more signal.
A short description of test [16]: probe aInhba binding on compound microarray – biochemical, small-molecule microarray, 635/667 nm fluorescence, primary screen (AID 1148).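 Further: score merges 667nm spot fluorescence with signal-to-noise for antibody binding to printed compounds.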 The conditions noted are these: higher = more signal.
The target of test [17] is Torsin-1A (Homo sapiens) (UniProt O14656). Kind of test: TOR1A wild-type binding on microarray – cell lysate, small-molecule microarray, lysate, 635/667 nm, primary screen (AID 1149). The conditions noted are these: COS7 hTOR1A-WT lysate, 635 nm fluorescence, higher = more signal.
Torsin-1A (Homo sapiens), sequence (O14656 whole entry, looked up): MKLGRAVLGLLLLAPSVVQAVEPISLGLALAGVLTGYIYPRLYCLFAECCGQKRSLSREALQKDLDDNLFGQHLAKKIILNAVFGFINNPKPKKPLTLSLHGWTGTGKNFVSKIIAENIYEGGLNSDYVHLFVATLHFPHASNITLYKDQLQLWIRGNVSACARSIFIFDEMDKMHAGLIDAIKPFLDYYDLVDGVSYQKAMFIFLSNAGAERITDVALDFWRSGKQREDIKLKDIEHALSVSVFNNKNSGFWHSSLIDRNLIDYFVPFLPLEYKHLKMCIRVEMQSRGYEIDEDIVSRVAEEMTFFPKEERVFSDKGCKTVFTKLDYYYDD
For test [18] the target is unchanged. Briefly: torsin A mutant lysate binding on microarrays – cell lysate, small-molecule microarray, COS7 lysate, 635/667 nm fluorescence, primary screen (AID 1150).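 Further: score pools 667 nm emission and signal to noise measuring lysate protein binding.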 The conditions noted are these: COS7 hTOR1A mutant lysate, 635 nm fluorescence, higher = more signal.
In test [19] the test system is Sonic hedgehog protein (Shh). Kind of test: Sonic hedgehog microarray binding compounds – biochemical, small-molecule microarray, 635/667 nm fluorescence, primary screen (AID 1151).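 Further: Shh protein binding to compounds spotted on small-molecule microarray slides; score combines spot fluorescence intensity with signal-to-noise across triplicate slides.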 The conditions noted are these: 635 nm fluorescence, higher = more signal.

Focal adhesion kinase 1 (Homo sapiens), sequence (Q05397 whole entry, looked up): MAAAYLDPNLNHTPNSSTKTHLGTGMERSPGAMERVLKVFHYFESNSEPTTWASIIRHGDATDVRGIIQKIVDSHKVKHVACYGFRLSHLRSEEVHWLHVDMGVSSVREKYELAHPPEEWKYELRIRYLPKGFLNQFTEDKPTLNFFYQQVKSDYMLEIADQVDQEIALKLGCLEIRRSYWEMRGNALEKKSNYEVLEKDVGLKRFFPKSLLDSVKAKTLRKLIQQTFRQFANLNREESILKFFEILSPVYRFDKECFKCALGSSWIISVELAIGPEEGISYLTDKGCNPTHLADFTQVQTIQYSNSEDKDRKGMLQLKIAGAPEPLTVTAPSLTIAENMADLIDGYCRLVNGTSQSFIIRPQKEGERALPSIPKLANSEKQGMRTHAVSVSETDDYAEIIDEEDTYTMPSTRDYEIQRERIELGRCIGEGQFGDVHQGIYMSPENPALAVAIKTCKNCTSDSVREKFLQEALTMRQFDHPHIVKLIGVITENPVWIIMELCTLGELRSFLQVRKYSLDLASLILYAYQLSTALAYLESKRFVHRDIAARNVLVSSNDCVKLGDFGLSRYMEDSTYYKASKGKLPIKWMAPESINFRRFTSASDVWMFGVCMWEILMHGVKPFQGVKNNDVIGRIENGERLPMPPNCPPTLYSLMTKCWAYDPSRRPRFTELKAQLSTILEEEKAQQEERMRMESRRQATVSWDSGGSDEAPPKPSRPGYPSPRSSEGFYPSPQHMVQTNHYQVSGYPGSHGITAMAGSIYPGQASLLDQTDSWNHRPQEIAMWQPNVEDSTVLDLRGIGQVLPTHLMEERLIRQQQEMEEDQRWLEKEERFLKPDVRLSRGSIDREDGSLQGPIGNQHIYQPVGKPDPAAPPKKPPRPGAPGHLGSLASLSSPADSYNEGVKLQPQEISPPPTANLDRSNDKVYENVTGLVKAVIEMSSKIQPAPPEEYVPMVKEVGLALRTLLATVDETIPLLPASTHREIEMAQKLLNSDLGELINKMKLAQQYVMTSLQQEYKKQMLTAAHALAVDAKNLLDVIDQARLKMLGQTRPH
Streptavidin (Streptomyces avidinii), sequence (P22629 whole entry, looked up): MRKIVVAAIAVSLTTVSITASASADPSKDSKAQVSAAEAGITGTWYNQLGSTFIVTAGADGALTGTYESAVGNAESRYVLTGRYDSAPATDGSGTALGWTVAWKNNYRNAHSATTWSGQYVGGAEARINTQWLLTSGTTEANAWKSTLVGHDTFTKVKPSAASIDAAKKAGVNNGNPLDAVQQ

Consider `COc1ccc(O[C@H]2C=C[C@@H](c3ccccc3)O[C@@H]2CON=C(C)CCC(=O)OC[C@H]2O[C@H](c3ccccc3)C=C[C@@H]2Oc2ccc(OC)cc2)cc1`, for which the composite z-score in test [1] was 0.704; in test [2] it was -2.01; in [3] it was -0.204; in test [4], -0.218; in test [5], -0.174; in test [6], -0.922. In addition, the composite z-score with Lefty1 was -0.162; in test [8] it was -1.13; in test [10], -0.874; in [15], 0.204; in test [16], -0.0136; with Torsin-1A (Homo sapiens) [17], -2.42. Besides, the composite z-score with Torsin-1A (Homo sapiens) [18] was -1.43; in test [19] it was 2.02. The z-score in [7] is 0.0976; in [9], 1.27 (inactive); in [11], -0.461 (inactive); in test [12], 0.107 (inactive); in test [13] it was -0.887 (inactive); in test [14], 0.593 (inactive).
In the case of `C[C@@H](c1ccccc1)N1C(=O)[C@H]2[C@H]3[C@H](O)[C@H](O)CC(=NO[C@@H]4O[C@H](CO)[C@@H](O)[C@H](O)[C@H]4O)[C@H]3CC[C@H]2C1=O`, the composite z-score in [1] is 0.746; in test [2], 0.76; in test [3], -0.0492; in [4], 0.318; in [5], 0.656; in [6], 0.444. Also, the composite z-score with Lefty1 is 0.554; in test [8], 0.0795; in test [10], 0.189; in test [15], 0.152; in test [16], -0.142; in the test with Torsin-1A (Homo sapiens) [17], 0.225. Moreover, the composite z-score was found to be 0.249 with Torsin-1A (Homo sapiens) [18] and 0.457 in [19]. Besides, the z-score was 0.296 in [7]; 0.491 (inactive) in test [9]; 0.573 (inactive) in [11]; -0.104 (inactive) in test [12]; -0.294 (inactive) in test [13]; 0.845 (inactive) in test [14].
In the case of `CCN1C(=O)[C@@H]2[C@H]3C(=CC[C@@H]2C1=O)C1(OCCCO1)[C@H]1O[C@H]1[C@H]3O`, the composite z-score in test [1] turned out to be 0.841; in [2], 1.04; in test [3], 0.162; in test [4] it was 0.982; in test [5], 1.12; in [6], 0.944. Further, the composite z-score in the test on Lefty1 came to 0.946; in [8] it was 0.692; in test [10] it was 0.36; in test [15], 1.13; in test [16], 0.0513; in the test with Torsin-1A (Homo sapiens) [17], 0.616. Besides, the composite z-score with Torsin-1A (Homo sapiens) [18] came to 1.09; in test [19], 0.956. Further, the z-score in [7] was -2.41; in test [9] it was -26.1 (active); in [11], -8.11 (active); in test [12], 0.291 (inactive); in [13], 0.196 (inactive); in test [14], 23.3 (active).
In the case of `CC(C)CON=C1C[C@@H](O)[C@@H](O)[C@@H]2[C@@H]3C(=O)N(C[C@@H]4CCCO4)C(=O)[C@@H]3CC[C@@H]12`, the composite z-score was 0.0488 in [1]; -0.0845 in test [2]; 0.348 in [3]; 0.222 in test [4]; -0.341 in test [5]; -0.0796 in [6]. Besides, the composite z-score in the test with Lefty1 is -0.399; in [8], 0.561; in test [10] it was 0.0867; in test [15], -0.265; in [16], -0.0987; with Torsin-1A (Homo sapiens) [17], -0.25. Further, the composite z-score with Torsin-1A (Homo sapiens) [18] is 0.0844; in test [19], -0.321. Also, the z-score was 0.221 in test [7]; 0.141 (inactive) in [9]; 1.13 (inactive) in test [11]; -0.184 (inactive) in [12]; -0.0246 (inactive) in test [13]; 0.436 (inactive) in test [14].
Turning to `CC1O[C@H]2C3=C(C(=O)[C@@H]4O[C@@H]4[C@H]3O)[C@@H]1C1[C@@H](C)OC=C3[C@H](O)C4O[C@@H]4C(=NOCc4ccccc4)[C@]312` (stereo not given in full), the composite z-score was 0.331 in test [1]; -0.492 in [2]; -0.0962 in test [3]; -1.18 in test [4]; -0.117 in test [5]; 0.468 in test [6]. In addition, the composite z-score with Lefty1 was 0.16; in test [8], -0.911; in test [10], 0.161; in test [15] it was -0.438; in test [16], -0.0963; with Torsin-1A (Homo sapiens) [17], 1.66. Besides, the values for the composite z-score (in the test with Torsin-1A (Homo sapiens) [18]; in test [19]) were -0.073 and 0.242, respectively. Besides, the z-score is 0.476 in test [7]; -0.399 (inactive) in test [9]; -3.64 (inactive) in [11]; 0.933 (inactive) in test [12]; 2.18 (inactive) in [13]; 6.5 (inactive) in [14].
